Mdm2 MdmX PPI – disrupts the human Mdm2-MdmX interaction; O15151+Q00987; SaOS-2 split-luciferase Mdm2/MdmX complementation, luminescence; inhibition, % at 8 µM; hit rate 3% among 330,000;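 active = inhibition of at least 50% at 8 µM in the primary screen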
Shn3 3UTR inh – Schnurri-3 reporter inhibition in Clone20 osteoblasts | Clone20 osteoblast Shn3 3'UTR firefly luciferase, 24 h | inhibition, % at 12.5 µM | hit rate 0.52% among 360,000;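 active = mean inhibition of at least 75% with every replicate also reaching 75%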
Jurkat NFkB inh – lowers PMA/ionomycin-induced NF-kB signal in Jurkat cells. PMA/ionomycin-induced NF-kB luciferase reporter, luminescence. inhibition, % at 4 µM. hit rate 0.53% among 330,000. AID 435003; in the data active = inhibition above about 50%
Gli-Sufu antag – Gli-Sufu pathway antagonism; Sufu-KO-LIGHT fibroblasts, Gli luciferase reporter luminescence; hit rate 0.74% among 340,000; inhibition, % at 5 µM; AID 588413;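 active = inhibition above about 55%, limit read from the data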
697 NFkB inh – inhibitors of the PMA/ionomycin-induced NF-kB reporter in 697 B cells; 697 B-cell NF-kB luciferase reporter, 16 h; inhibition, % at 4 µM; hit rate 0.33% among 330,000; in the data active = inhibition above about 35%
Mdm2 MdmX conf – confirmation of human Mdm2/MdmX interaction inhibitors. shares compounds with Mdm2 MdmX PPI. Mdm2-MdmX binding, luminescent assay. inhibition, % at 8 µM. hit rate 55% among 10,000. AID 489028; in the data active = inhibition above about 40%
Full FLuc ctr – full-length luciferase inhibition in Mdm2/MdmX counter-screen; hit rate 77% among 6,200; shares compounds with Mdm2 MdmX PPI; AID 504607; inhibition, % at 8 µM; SaOS-2 full-length luciferase counterscreen, luminescence;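 active = mean inhibition at 8 µM reaching about 37%, which flags the compound as non-specific, limit read from the data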;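 note: p53-null SaOS-2 cells with luciferase driven by a doxycycline-inducible promoter; compound on cells about two nights before reading with doxycycline added after day one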
Of the large screens only hits and unclear results are named; the others gave an inactive call (follow-up assays come after a bar, where shown). A selection: hits, their analogues and other compounds. The true share with any hit is near 3.8%.

Cc1cc(Oc2nc3c(C)cccn3c(=O)c2/C=C(\C#N)S(=O)(=O)c2ccccc2)ccc1Cl	Mdm2 MdmX PPI 52 | Mdm2 MdmX conf inactive
CCN1CCc2nc3ccccc3c(C(=O)Nc3ccc(NC(C)=O)cc3)c2C1	none
COCCn1c(SCC#N)nnc1-c1ccc([N+](=O)[O-])cc1	none
CS(=O)(=O)c1ccc2nc(NC(=O)c3ccco3)sc2c1	none
CC(C)Cn1c(N)c(C(=O)COC(=O)c2cc(C(F)(F)F)nc3c(C(F)(F)F)cccc23)c(=O)n(C)c1=O	Mdm2 MdmX PPI 88 (no result: Shn3 3UTR inh, Gli-Sufu antag) | Mdm2 MdmX conf inactive
Cc1cc(C)n2nc(SCN3C(=O)c4ccccc4C3=O)nc2n1	none
Fc1ccc(-[n+]2nc(Nc3ccccc3)sc2-c2c(Cl)cccc2Cl)cc1	Mdm2 MdmX PPI 67 | Mdm2 MdmX conf inactive | Full FLuc ctr 48
Cc1onc(-c2ccccc2)c1C(=O)NC1CC1	none
CC1CCC(C(C)C)C(OCC(O)CNC(C)c2ccccc2)C1 (stereo not given)	Mdm2 MdmX PPI 60.5 | Mdm2 MdmX conf 45.8 | Full FLuc ctr 69.6
CCc1nc2ccccc2c(C(=O)OCC(=O)Nc2ccc(S(=O)(=O)N3CCOCC3)cc2)c1C	none
COc1ccc2nc(SCC(=O)N3CC(=O)Nc4ccccc43)c(C#N)cc2c1	Mdm2 MdmX PPI 65 | Mdm2 MdmX conf 68 | Full FLuc ctr 46
Cc1c(C(=O)N2CCN(Cc3ccc4c(c3)OCO4)CC2)sc2ncnc(N3CCN(c4ccccc4F)CC3)c12	Mdm2 MdmX PPI 63 | Mdm2 MdmX conf inactive
COCCN(C(=O)COC(=O)/C=C/c1nc2ccccc2s1)c1c(N)n(Cc2ccccc2)c(=O)[nH]c1=O	Mdm2 MdmX PPI 64 | Mdm2 MdmX conf inactive
O=C(NNC(=O)c1ccc(-c2ccc([N+](=O)[O-])cc2)o1)c1ccncc1	none
CCCn1c(C(O)c2ccc(OC)c(OC)c2)nc2ccccc21 (stereo not given)	none
N#Cc1nc(-c2ccc(OCc3ccc(Cl)cc3)cc2)oc1N1CCOCC1	Mdm2 MdmX PPI 55 | Mdm2 MdmX conf inactive
Cc1oc2c(c(=O)c1C)C(=O)CC(c1ccccc1)C2 (stereo not given)	none
CC(C)(CNS(=O)(=O)c1ccc2ccccc2c1)N1CCOCC1	none
CC(Oc1ccccc1)C(=O)Nc1nc(-c2ccccn2)cs1 (stereo not given)	Mdm2 MdmX PPI 74 | Mdm2 MdmX conf 75 | Full FLuc ctr 43
CCN1C(=NCCc2ccc(Br)cc2)N[C@@H](c2ccccc2)[C@H](C(=O)OC)[C@H]1C	Mdm2 MdmX PPI 52 | Mdm2 MdmX conf inactive
O=S(=O)(c1cccc(F)c1)N1CCN(C(=S)NCC2CCCO2)CC1 (stereo not given)	none
CCN(CCCNC(=O)COc1cc(=O)n(C)c2ccccc12)c1ccccc1	none
CC(NC(=S)NC1CCCCC1)c1ccc(C(C)(C)C)cc1 (stereo not given)	Mdm2 MdmX PPI 67.0 | Mdm2 MdmX conf inactive
CCCN1CCN(C(=S)Nc2ccc3nc(N4CCN(CC)CC4)cc(C)c3c2)CC1	Mdm2 MdmX PPI 50 | Mdm2 MdmX conf 43 | Full FLuc ctr 46
C[C@@H](C[C@@H](O)[C@H](O)C(C)(C)O)[C@@H]1CC[C@]2(C)C3=CC[C@H]4C(C)(C)C(=O)CC[C@]4(C)[C@H]3CC[C@@]12C	Mdm2 MdmX PPI 51, Shn3 3UTR inh 92 | Mdm2 MdmX conf 40 | Full FLuc ctr 96
Cc1ccc(C(=O)Nc2ccc(S(=O)(=O)NC3=NCCCCC3)cc2)cc1S(=O)(=O)N1CCOCC1	none
Cc1ccc(C2C(C#N)=C(N)Oc3cc4c(cc32)OCO4)cc1 (stereo not given)	Mdm2 MdmX PPI 55 | Mdm2 MdmX conf 65 | Full FLuc ctr 64
Cc1ccc(SCCC(=O)OCC(=O)Nc2ccc(C(N)=O)cc2)cc1	none
CCOC(=O)c1sc(NC(=O)Nc2ccc(Cl)cc2)cc1C	Mdm2 MdmX PPI 75 | Mdm2 MdmX conf 86 | Full FLuc ctr 55
C=CCSc1cc(C)nc2c(-c3ccccc3)cnn12	none
CCN1/C(=C/C=C/C=C/c2sc3ccccc3[n+]2CC)Sc2ccccc21	Mdm2 MdmX PPI 91 (no result: Shn3 3UTR inh, Gli-Sufu antag) | Mdm2 MdmX conf 82 | Full FLuc ctr 44
CN(C)C1CCN(Cc2cc(COCc3ccccc3)c3cccnc3c2O)C1 (stereo not given)	Mdm2 MdmX PPI 67, Shn3 3UTR inh 88, Gli-Sufu antag 57 | Mdm2 MdmX conf 71 | Full FLuc ctr inactive
COc1cc(C(=O)Nc2nc(-c3ccc(Cl)cc3)c(C)s2)ccc1OCC(=O)Nc1ccc(F)cc1	Mdm2 MdmX PPI 77.9 | Mdm2 MdmX conf 65.8 | Full FLuc ctr 70.7
O=c1cc(-c2ccc(O)cc2)oc2c1ccc1ccccc12	none
CCCn1nc(C(=O)Nc2ccc(N3CCOCC3)cc2)c2ccccc2c1=O	Mdm2 MdmX PPI 51 | Mdm2 MdmX conf inactive
COc1ccc(N=C2C(=Nc3ccc(OC)cc3)N(c3ccc(OC)cc3)C(=S)N2C(=O)c2ccc(OC)cc2)cc1	none
CCC(=O)Nc1ccc(N2CCN(S(C)(=O)=O)CC2)cc1	none
CCOc1ccc(CN2CCC(C(=O)Nc3cccc(-c4ccn[nH]4)c3)CC2)cc1Cl	Mdm2 MdmX PPI 60.5 | Mdm2 MdmX conf inactive
COc1ccc(-c2csc(NC(=O)CSCc3c(C)noc3C)n2)c(OC)c1	none
N/C(=N\OC(=O)c1ccc(F)cc1)c1ccccc1	none
Cc1cc(Sc2nnc(N)s2)c2ccccc2n1	Mdm2 MdmX PPI 50, Shn3 3UTR inh inconclusive | Mdm2 MdmX conf inactive | Full FLuc ctr inactive
CC(=O)N1CCN(C(=O)CN2C(=O)NC(C)(c3ccc4ccccc4c3)C2=O)CC1 (stereo not given)	none
CC(=O)N/N=C(/C)c1ccc(NC(=O)c2csc(C)c2C)cc1	none
COC(=O)[C@]1(CC(C)C)N[C@H](c2ccc(-c3ccc(Cl)c(Cl)c3)cc2)[C@@H]2C(=O)N(C)C(=O)[C@@H]21	Mdm2 MdmX PPI 57 | Mdm2 MdmX conf inactive
CCCOc1ccc(CNC(=O)C2CCN(C(=O)N3CCOc4ccccc43)CC2)cc1	Mdm2 MdmX PPI 51 | Mdm2 MdmX conf inactive
Cc1c(C=O)c2ccccn2c1C(=O)c1ccc(Cl)c([N+](=O)[O-])c1	Mdm2 MdmX PPI 66 | Mdm2 MdmX conf inactive
CCc1ccc(S(=O)(=O)N/N=C\c2ccc3c(c2)OCO3)cc1	none
Nc1nonc1C(=O)NCCNCc1ccccc1OCc1ccccc1F	Mdm2 MdmX PPI 56.3 | Mdm2 MdmX conf inactive
C[C@H](CO)N1C[C@H](C)[C@@H](CN(C)S(=O)(=O)c2cn(C)cn2)Oc2cc(Br)ccc2S1(=O)=O	none (no result: Mdm2 MdmX PPI, Jurkat NFkB inh, Gli-Sufu antag, 697 NFkB inh)
COc1ccc(CN2CC(C(=O)N3CC(C)CC(C)C3)CC2=O)cc1 (stereo not given)	none
Cc1ccc(-c2nc(NC(=O)c3nn(C)cc3[N+](=O)[O-])sc2C)cc1C	Mdm2 MdmX PPI 81, Shn3 3UTR inh 93 | Mdm2 MdmX conf 100 | Full FLuc ctr 51
